CHX counter – affects cycloheximide protein synthesis inhibition readout, counter-screen; cell reporter, cycloheximide protein synthesis inhibition counterscreen; max response, %; hit rate 12% among 300,000; in the data active = max response mostly above about 13%, no sharp cut-off; inactive = mostly below about 14%; note: read at 38.3 µM for the half of the compounds with a filed dose
Shiga toxin inh – blocks Shiga toxin action in Vero cells; Vero cells, Shiga toxin protein synthesis inhibition reporter; inhibition, % at 38.7 µM; AID 2315; hit rate 9.2% among 290,000; in the data active = inhibition mostly above about 28%, no sharp cut-off; inactive = mostly below about 43%
AMA1-RON2 inh – inhibitors of Plasmodium falciparum AMA1-RON2 interaction; AlphaScreen AMA1-biotinylated RON2 peptide binding; Potency, µM (top dose mostly 58.2 µM), usual class: inhibitors; AID 720542; hit rate 0.2% among 360,000; active = well fitted inhibition curve with a large enough effect; inconclusive = small, poorly fitted or top-dose-only effect; inactive = no such curve, though single readings can be large or run the other way; note: nearly all actives have a fitted effect of over 45% in size
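AMA1 (3D7) with his tag at 25 nM final met compounds first, then biotinylated RON2 peptide at 25 nM; detection used donor plus acceptor beads, 10 µg/mL apiece, read by AlphaScreen after 30 min at room temperature.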
Marburg entry inh – blocks Marburg virus binding to or entry into cells; hit rate 1.8% among 300,000; Marburg virus pseudotyped entry inhibition, cell reporter; Potency, µM (series often up to 37.8 µM), usual class: inhibitors; calls by dose curve; tested in HEK293 cells
Lassa entry inh – Lassa virus entry inhibition | Lassa virus pseudotype entry inhibition, cell reporter | AID 540256 | hit rate 1.2% among 300,000 | Potency, µM (doses to about 37.9 µM), usual class: inhibitors; calls by dose curve; tested in HEK293 cells; note: nearly all actives have a fitted effect of over 50% in size
A number is an active result; 0 = inactive; ? = inconclusive; - = not tested or not shown; [ ] = dose if it differs, or a comment. Many of the other results were omitted from the sample, so hits are more common in it than they were.

SMILES | CHX counter | Shiga toxin inh | AMA1-RON2 inh | Marburg entry inh | Lassa entry inh
COCC1CCCCN1C(=O)c1ccc2nc(Cc3ccc(OC)c(OC)c3)oc2c1 (stereo not given) | 12 | 0 | 0 | - | -
O=C1CCC(/C=C/c2ccccc2)=NN1Cc1ccc(F)cc1 | 0 | 0 | 0 | ? | 0
COc1cccc([C@H]2/C(=C(\O)c3ccc4c(c3)OCCO4)C(=O)C(=O)N2CCN(C)C)c1 | - | - | - | 0 | -
COc1cc(/C=N/N2CCOCC2)ccc1OCc1ccccc1 | 16 | 0 | ? | ? | 0
COC(=O)c1ccc(OCC(=O)c2ccccc2OC)cc1 | 22.4 | 0 | 0 | 0 | 0
O=C(Nc1sc2c(c1C(=O)O)CCCCC2)c1ccco1 | 33 | 0 | 0 | ? | ?
CCCOc1cccc(C(=O)Nc2ccc3c(c2)OCCO3)c1 | 24.0 | 70.5 | 0 | - | -
COc1ccccc1CNC(=O)CSc1ccc(Br)cc1 | 0 | 0 | 0 | ? | 0
CN(C(=O)C1CCCO1)c1nnc(-c2ccccn2)s1 (stereo not given) | 50 | 47 | 0 | 0 | ?
Cc1ccc(S(=O)(=O)CC(CN2CCCCC2)N2CCCCC2)cc1 (stereo not given) | 0 | 0 | 0 | 0 | 0
CCOc1ccccc1C1C(C(=O)Nc2ccccc2OC)=C(C)Nc2nnnn21 (stereo not given) | 0 | 0 | 0 | 0 | 0
c1ccc(-n2ncc3c2ncn2cnnc32)cc1 | 0 | 0 | 0 | 0 | 0
CC(C)Oc1ccc(CNC(=O)Cn2nc(N3CCN(c4ccccc4)CC3)ccc2=O)cc1 | - | - | - | - | 0
O=C(NC(Nc1ncc(S(=O)(=O)c2ccc([N+](=O)[O-])cc2)s1)(C(F)(F)F)C(F)(F)F)c1ccc(Cl)cc1 | 0 | 0 | 0 | 3.2µM | ?
Nc1ccccc1NC(=O)NC(=O)c1ccccc1 | 41 | - | 0 | ? | 0
COc1ccc(C(=O)NNC(=O)C(=O)Nc2ccc(C)cc2)cc1 | 0 | 0 | 0 | 0 | 0
CN(Cc1cn(C)nc1-c1cccc(Cl)c1)C1CCOCC1 | 0 | 0 | 0 | - | -
CCN(CC)S(=O)(=O)c1ccc2oc(C(=O)NCC3COc4ccccc4O3)c(C)c2c1 (stereo not given) | 0 | 0 | 0 | ? | 23µM
CCn1cc(C(=O)NCCc2ccccc2)c(=O)c2cc(F)c(N3CCN(C)CC3)cc21 | 13.4 | 0 | 0 | 0 | 0
O=C(N[C@H]1CCCCNC1=O)c1cc(COc2ccc(F)cc2F)on1 | 19 | 0 | 0 | - | -
Cc1csc(NC(=O)C2CCCCN2S(=O)(=O)c2ccccc2)n1 (stereo not given) | 13.4 | 0 | 0 | 0 | 0
Cc1ccc(N/C=C(/C#N)c2ccsc2)cc1 | 41 | 132 | 0 | 0 | 0
O=c1cc(-c2ccccc2)oc2cc(O)cc(O)c12 | - | - | 0 | - | -
COc1ccc(CCNC(=O)Cc2ccc(Cl)cc2)cc1OC | 0 | - | 0 | - | -
C/C(=N/Nc1ccccc1C(=O)O)c1cccs1 | 20 | 0 | 0 | 0 | ?
SMILES | CHX counter | Shiga toxin inh | AMA1-RON2 inh | Marburg entry inh | Lassa entry inh
COc1ccc(C(=O)C2CCCN(C3Cc4ccccc4C3)C2)c(OC)c1 (stereo not given) | 24.1 | 73.7 | 0 | ? | 0
O=C(COC(=O)c1cc(-c2ccc(F)cc2)nc2ccccc12)NCC1CCCO1 (stereo not given) | 0 | 0 | 0 | - | -
Cc1ccc(-n2c(=O)[nH]c3cc(C(=O)NCc4ccccc4)ccc3c2=O)cc1 | - | - | - | 0 | 0
COc1ccccc1NS(=O)(=O)c1cc(C(=O)NC2CC(C)(C)NC(C)(C)C2)ccc1Cl | - | - | 0 | - | -
O=C(OCc1ccccc1Cl)c1ccc(-c2nnn(Cc3ccccc3Cl)n2)cc1 | - | - | - | 0 | 0
O=c1c(-c2ccc(Cl)cc2)c[nH]n1-c1ccccc1 | 25 | 78 | 0 | - | -
CCc1cccc(NC(=O)CN(c2ccc(C)cc2)S(=O)(=O)c2c(C)noc2C)c1 | 0 | 0 | 0 | - | -
Oc1ccc(/C=N/NP(=S)(c2ccccc2)c2ccccc2)cc1O | 0 | 0 | 0 | 0 | 0
Cc1ccc(C(C)C)c(OCC(=O)OCC(=O)NC2CCS(=O)(=O)C2)c1 (stereo not given) | - | - | 0 | ? | 0
Cc1ccc(C=Nc2cccnc2N)cc1 | 19.1 | 13.0 | 0 | 0 | 0
Cc1c(C(=O)NCc2ccccc2Cl)sc2nc[nH]c(=O)c12 | - | - | - | - | 0
Cc1cccc(NC(=O)c2cnccn2)c1 | 17 | - | 0 | 0 | 0
Cc1ccc(C)c(N2CCN(S(=O)(=O)c3ccc4c(c3)CCCN4C(=O)C3CCC3)CC2)c1 | - | - | - | - | 0
COC1CCCCC1C1CCN(C(=O)c2ccco2)CC1 (stereo not given) | - | - | - | 0 | -
O=C(COC(=O)c1ccco1)c1ccc(F)cc1 | 55 | 110 | 0 | 0 | 0
COc1cc(/C=N/Nc2nncn2N)ccc1OCc1c(C)no[n+]1[O-] | 13 | 0 | 0 | 0 | -
Cc1ccc(NC(=O)c2sc3nc(C)cc(C)c3c2N)cc1 | 51 | 125 | 0 | ? | ?

Screening data from PubChem.
